Results as given in the supplement of paper PMC10849652.
About 7,900 targets were measured; listed, in parts, are those with a hit and a random draw of the rest. About 0.6% of all pairs of compound and target were hits. A number with no mark means an inactive call.

Compound: Nc1ccccc1NC(=O)c1ccc(CNC(=O)OCc2cccnc2)cc1 [entinostat]
Assay: log2 fold change, soluble protein after heating vs DMSO (PISA); higher = thermal stabilisation; K562 cells, 10 uM, 30 min; active = over 0.2 and 3.5 SD of the protein, either way, in both replicates (recomputed)
Procedure, shortened: (§1)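 Aliquots of K562 cells (2×10^6 cells/mL) treated with 10 μM compound for 30 min were heated for 3 min over 48°C-58°C. After pooling and extraction in PBS with 0.5% NP-40 at 4°C, soluble protein from a 21,000xg, 90 min spin was quantified by TMTpro 16plex LC-MS/MS with channel sums equalised. Thermal stability is expressed against control samples, from duplicates, as a log2 fold change.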

Chain of UniProt Q2TAC2 (Q2TAC2 whole entry, looked up): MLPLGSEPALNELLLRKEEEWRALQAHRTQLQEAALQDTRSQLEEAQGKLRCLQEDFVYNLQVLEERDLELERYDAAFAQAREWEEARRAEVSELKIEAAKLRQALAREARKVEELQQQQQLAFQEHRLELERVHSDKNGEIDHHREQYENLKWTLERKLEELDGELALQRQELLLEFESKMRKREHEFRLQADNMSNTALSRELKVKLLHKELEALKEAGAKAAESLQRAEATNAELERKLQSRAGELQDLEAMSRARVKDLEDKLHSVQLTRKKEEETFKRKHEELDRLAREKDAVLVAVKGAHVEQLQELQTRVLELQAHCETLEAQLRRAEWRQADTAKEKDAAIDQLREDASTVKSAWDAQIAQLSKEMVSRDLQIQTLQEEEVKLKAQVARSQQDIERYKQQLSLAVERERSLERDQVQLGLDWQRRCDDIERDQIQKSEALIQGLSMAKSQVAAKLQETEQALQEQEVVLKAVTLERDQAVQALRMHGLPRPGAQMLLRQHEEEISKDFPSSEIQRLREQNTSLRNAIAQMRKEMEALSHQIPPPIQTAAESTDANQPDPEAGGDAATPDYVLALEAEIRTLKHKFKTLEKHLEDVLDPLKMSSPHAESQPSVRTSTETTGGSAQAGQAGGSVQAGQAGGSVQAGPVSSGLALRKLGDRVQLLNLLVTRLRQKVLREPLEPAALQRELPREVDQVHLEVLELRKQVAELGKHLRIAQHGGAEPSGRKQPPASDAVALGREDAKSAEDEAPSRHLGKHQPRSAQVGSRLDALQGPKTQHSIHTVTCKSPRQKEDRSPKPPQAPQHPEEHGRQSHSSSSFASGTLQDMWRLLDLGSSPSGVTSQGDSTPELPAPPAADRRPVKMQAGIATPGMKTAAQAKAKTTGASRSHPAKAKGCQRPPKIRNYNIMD
Chain of UniProt O95628 (O95628 whole entry, looked up): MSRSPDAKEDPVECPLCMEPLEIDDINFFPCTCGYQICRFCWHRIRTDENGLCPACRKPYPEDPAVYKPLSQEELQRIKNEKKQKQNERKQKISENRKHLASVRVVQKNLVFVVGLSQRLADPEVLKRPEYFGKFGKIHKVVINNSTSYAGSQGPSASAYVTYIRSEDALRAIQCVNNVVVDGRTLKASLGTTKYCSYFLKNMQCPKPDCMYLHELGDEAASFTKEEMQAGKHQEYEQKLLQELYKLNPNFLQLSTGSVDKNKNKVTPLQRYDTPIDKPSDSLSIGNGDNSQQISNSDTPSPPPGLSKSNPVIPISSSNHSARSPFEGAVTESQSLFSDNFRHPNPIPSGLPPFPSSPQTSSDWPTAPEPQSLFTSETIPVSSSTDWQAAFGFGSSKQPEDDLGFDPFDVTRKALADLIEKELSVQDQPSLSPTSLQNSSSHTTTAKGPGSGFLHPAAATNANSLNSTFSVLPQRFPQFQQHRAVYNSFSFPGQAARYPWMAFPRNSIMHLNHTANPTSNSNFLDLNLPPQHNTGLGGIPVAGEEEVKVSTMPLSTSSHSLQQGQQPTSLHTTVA
Chain of UniProt Q9BSQ5 (Q9BSQ5 whole entry, looked up): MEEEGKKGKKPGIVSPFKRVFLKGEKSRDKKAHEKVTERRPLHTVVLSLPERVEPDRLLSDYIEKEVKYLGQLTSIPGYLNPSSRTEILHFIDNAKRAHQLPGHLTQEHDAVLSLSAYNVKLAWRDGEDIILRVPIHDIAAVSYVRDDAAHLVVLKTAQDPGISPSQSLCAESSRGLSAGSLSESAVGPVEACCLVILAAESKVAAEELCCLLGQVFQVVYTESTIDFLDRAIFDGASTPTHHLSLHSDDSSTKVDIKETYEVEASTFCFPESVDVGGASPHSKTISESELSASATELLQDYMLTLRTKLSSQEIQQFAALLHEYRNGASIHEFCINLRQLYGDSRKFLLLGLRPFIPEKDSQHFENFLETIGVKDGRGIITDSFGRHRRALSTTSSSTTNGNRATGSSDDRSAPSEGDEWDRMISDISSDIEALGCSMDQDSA
Chain of UniProt A8MTT3 (A8MTT3 whole entry, looked up): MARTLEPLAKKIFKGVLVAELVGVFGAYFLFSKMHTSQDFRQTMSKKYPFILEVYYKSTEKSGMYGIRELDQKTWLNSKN

With CCM2 isoform 2 (UniProt Q9BSQ5) the log2 fold change was 0.326 (active).

First: CCDC167 (UniProt Q9P0B6)
Chain of UniProt Q9P0B6 (Q9P0B6 whole entry, looked up): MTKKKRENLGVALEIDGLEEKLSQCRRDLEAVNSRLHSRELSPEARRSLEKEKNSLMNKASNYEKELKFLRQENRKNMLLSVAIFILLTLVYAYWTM
Second: CD68 (UniProt P34810)
The log2 fold change of the first is higher: 0.031 for the first, -0.33 for the second.

CRTC1 isoform 2 (UniProt Q6UUV9) and CCDC57 (UniProt Q2TAC2) are within 0.2 log units of each other in log2 fold change: 0.044 for the first, -0.031 for the second.

C6orf120 (UniProt Q7Z4R8) and COMMD3-BMI1 (UniProt R4GMX3) are within 0.2 log units of each other in log2 fold change: 0.083 for the first, -0.062 for the second.

COMMD1 (UniProt Q8N668) and CRLS1 (UniProt Q9UJA2) are within 0.2 log units of each other in log2 fold change: 0.008 for the first, 0.151 for the second.

CD84 (UniProt Q9UIB8) and CRTC3 (UniProt Q6UUV7) are within 0.2 log units of each other in log2 fold change: 0.234 for the first, 0.057 for the second.

Compound: O=C(CCCCCCC(=O)Nc1ccccc1)NO [vorinostat]
Assay: as above
Procedure, shortened: as §1

CCM2 isoform 2 (UniProt Q9BSQ5) and CCDC167 (UniProt Q9P0B6) are within 0.2 log units of each other in log2 fold change: -0.038 for the first, 0.008 for the second.

CCND3 (UniProt P30281) and CEMIP2 (UniProt Q9UHN6) are within 0.2 log units of each other in log2 fold change: 0.048 for the first, 0.038 for the second.

Going from CNOT4 isoform 9 (UniProt O95628) to CKS2 (UniProt P33552), the log2 fold change rises from -0.003 to 0.28.

CRTC1 isoform 2 (UniProt Q6UUV9) and COMMD3-BMI1 (UniProt R4GMX3) are within 0.2 log units of each other in log2 fold change: 0.012 for the first, 0.109 for the second.

CEBPZOS (UniProt A8MTT3) and CASP7 isoform 3 (UniProt P55210) are within 0.2 log units of each other in log2 fold change: -0.03 for the first, 0.044 for the second.

COMMD1 (UniProt Q8N668) and CFAP58 (UniProt Q5T655) are within 0.2 log units of each other in log2 fold change: -0.032 for the first, 0.018 for the second.

CRLS1 (UniProt Q9UJA2) and CCDC187, A0A1W2PQX5 are within 0.2 log units of each other in log2 fold change: -0.005 for the first, -0.042 for the second.

Target CLCN5 isoform 2 (UniProt P51795) has a log2 fold change of 0.062.

Compound: O=C(CCCCCCNC(=O)c1cnc(N(c2ccccc2)c2ccccc2Cl)nc1)NO [citarinostat]
Assay: as above
Procedure, shortened: as §1

CCM2 isoform 2 (UniProt Q9BSQ5) and CCDC167 (UniProt Q9P0B6) are within 0.2 log units of each other in log2 fold change: -0.073 for the first, -0.014 for the second.

CCND3 (UniProt P30281) and CEMIP2 (UniProt Q9UHN6) are within 0.2 log units of each other in log2 fold change: 0 for the first, 0.124 for the second.

CCDC82 (UniProt Q8N4S0) and CNOT4 isoform 9 (UniProt O95628) are within 0.2 log units of each other in log2 fold change: 0.023 for the first, -0.038 for the second.

CKS2 (UniProt P33552) and CFAP47 (UniProt Q6ZTR5) are within 0.2 log units of each other in log2 fold change: -0.092 for the first, -0.042 for the second.

CCDC57 (UniProt Q2TAC2) and C6orf120 (UniProt Q7Z4R8) are within 0.2 log units of each other in log2 fold change: 0.008 for the first, 0.031 for the second.

CEBPZOS (UniProt A8MTT3) and CASP7 isoform 3 (UniProt P55210) are within 0.2 log units of each other in log2 fold change: -0.011 for the first, -0.058 for the second.

CLASP2 (UniProt O75122) and COMMD1 (UniProt Q8N668) are within 0.2 log units of each other in log2 fold change: 0.143 for the first, 0.039 for the second.

CS (UniProt F8VU34) and CLINT1 (UniProt Q14677) are within 0.2 log units of each other in log2 fold change: -0.298 for the first, -0.146 for the second.

First: CFAP58 (UniProt Q5T655)
Chain of UniProt Q5T655 (Q5T655 whole entry, looked up): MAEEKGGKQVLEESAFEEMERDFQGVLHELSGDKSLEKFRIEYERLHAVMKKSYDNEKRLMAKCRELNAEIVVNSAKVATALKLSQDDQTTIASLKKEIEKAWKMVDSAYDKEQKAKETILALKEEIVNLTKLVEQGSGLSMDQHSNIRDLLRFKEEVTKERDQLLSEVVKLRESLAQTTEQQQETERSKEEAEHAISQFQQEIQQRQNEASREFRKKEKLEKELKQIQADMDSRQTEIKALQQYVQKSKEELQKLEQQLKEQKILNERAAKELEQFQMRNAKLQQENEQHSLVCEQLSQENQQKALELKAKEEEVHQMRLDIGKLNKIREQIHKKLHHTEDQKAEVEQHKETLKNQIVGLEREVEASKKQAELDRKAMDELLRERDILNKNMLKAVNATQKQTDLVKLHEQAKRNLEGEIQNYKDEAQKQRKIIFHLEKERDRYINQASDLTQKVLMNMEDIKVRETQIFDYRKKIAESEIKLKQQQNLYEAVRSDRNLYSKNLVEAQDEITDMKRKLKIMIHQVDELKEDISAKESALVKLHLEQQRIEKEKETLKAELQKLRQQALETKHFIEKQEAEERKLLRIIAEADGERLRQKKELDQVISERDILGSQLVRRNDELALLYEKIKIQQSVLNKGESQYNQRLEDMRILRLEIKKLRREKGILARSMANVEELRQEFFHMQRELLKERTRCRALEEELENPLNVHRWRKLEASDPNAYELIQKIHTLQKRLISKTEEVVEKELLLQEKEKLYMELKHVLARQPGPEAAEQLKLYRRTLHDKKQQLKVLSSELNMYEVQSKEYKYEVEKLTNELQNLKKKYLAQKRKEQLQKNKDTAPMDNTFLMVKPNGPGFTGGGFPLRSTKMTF
Second: CRLS1 (UniProt Q9UJA2)
Chain of UniProt Q9UJA2 (Q9UJA2 whole entry, looked up): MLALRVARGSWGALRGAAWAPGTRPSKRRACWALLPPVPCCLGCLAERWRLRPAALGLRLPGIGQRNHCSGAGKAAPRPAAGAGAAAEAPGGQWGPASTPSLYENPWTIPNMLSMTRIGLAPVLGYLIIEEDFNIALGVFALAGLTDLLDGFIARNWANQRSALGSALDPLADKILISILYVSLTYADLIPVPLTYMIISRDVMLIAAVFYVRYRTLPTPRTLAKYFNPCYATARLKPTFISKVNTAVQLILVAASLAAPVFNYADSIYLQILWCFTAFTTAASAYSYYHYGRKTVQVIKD
The log2 fold change of the first is lower: -0.357 for the first, 0.012 for the second.

CLCN5 isoform 2 (UniProt P51795) and CDK2AP2 (UniProt O75956) are within 0.2 log units of each other in log2 fold change: 0.045 for the first, 0.009 for the second.

With CLN3 (UniProt Q13286) the log2 fold change was 0.042.

Compound: O=C(O)c1ccc2c(c1)nc(Nc1cccc(Cl)c1)c1ccncc12 [silmitasertib]
Assay: as above
Procedure, shortened: as §1

CCM2 isoform 2 (UniProt Q9BSQ5) and CCDC167 (UniProt Q9P0B6) are within 0.2 log units of each other in log2 fold change: 0.048 for the first, 0.135 for the second.

First: CCND3 (UniProt P30281)
Chain of UniProt P30281 (P30281 whole entry, looked up): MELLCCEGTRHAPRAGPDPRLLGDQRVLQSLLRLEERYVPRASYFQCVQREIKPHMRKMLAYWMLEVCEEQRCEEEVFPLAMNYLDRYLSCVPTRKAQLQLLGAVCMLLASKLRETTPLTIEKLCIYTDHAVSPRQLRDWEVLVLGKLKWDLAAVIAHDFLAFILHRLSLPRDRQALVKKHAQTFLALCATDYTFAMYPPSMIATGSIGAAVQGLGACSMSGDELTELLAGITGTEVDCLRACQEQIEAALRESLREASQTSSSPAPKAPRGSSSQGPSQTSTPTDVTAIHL
Second: CEMIP2 (UniProt Q9UHN6)
Chain of UniProt Q9UHN6 (Q9UHN6 whole entry, looked up): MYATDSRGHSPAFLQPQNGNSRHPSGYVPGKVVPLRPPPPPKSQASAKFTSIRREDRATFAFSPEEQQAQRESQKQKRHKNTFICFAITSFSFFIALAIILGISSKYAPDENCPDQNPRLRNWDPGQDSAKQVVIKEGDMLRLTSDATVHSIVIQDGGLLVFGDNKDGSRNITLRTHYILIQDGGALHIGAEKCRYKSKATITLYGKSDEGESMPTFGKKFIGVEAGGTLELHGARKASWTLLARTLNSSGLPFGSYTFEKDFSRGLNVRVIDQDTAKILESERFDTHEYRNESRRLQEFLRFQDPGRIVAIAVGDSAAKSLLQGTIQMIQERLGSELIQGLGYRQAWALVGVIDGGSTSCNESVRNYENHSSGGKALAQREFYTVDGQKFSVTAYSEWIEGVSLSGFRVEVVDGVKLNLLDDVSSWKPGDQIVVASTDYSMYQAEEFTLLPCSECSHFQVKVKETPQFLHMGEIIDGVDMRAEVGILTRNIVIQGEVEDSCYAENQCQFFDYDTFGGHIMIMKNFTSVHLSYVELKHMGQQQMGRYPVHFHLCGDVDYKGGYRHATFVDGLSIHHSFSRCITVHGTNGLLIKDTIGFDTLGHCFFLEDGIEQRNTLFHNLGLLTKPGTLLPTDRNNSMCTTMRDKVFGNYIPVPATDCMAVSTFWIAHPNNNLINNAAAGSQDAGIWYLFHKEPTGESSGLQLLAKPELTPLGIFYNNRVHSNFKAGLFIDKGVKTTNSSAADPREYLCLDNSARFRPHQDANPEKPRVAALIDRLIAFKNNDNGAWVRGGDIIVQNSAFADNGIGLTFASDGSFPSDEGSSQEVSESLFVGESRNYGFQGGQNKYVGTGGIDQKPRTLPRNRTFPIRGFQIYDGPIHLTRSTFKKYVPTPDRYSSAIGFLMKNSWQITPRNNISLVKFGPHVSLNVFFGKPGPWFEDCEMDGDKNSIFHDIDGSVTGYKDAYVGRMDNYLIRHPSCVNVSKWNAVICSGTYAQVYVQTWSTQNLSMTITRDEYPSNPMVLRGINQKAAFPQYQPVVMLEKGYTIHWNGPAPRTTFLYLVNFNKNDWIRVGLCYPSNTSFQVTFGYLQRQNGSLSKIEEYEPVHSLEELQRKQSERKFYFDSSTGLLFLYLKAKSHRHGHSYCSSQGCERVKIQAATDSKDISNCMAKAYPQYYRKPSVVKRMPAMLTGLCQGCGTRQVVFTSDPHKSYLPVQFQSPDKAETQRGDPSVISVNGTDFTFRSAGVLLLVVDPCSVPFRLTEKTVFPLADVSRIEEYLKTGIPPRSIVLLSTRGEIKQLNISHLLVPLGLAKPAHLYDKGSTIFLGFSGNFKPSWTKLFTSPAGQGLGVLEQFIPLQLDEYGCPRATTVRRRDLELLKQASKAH
The log2 fold change of the first is higher: 0.28 for the first, 0.057 for the second.

CCDC82 (UniProt Q8N4S0) and CNOT4 isoform 9 (UniProt O95628) are within 0.2 log units of each other in log2 fold change: 0.047 for the first, 0.024 for the second.

CD68 (UniProt P34810) and CKS2 (UniProt P33552) are within 0.2 log units of each other in log2 fold change: 0.07 for the first, 0.065 for the second.

CCDC57 (UniProt Q2TAC2) and CEBPZOS (UniProt A8MTT3) are within 0.2 log units of each other in log2 fold change: -0.038 for the first, 0.018 for the second.

CLASP2 (UniProt O75122) and COMMD1 (UniProt Q8N668) are within 0.2 log units of each other in log2 fold change: 0.083 for the first, -0.021 for the second.

CLINT1 (UniProt Q14677) and CFAP58 (UniProt Q5T655) are within 0.2 log units of each other in log2 fold change: 0.021 for the first, -0.008 for the second.

CNRIP1 (UniProt Q96F85) and CSNK1A1 isoform 3 (UniProt P48729) are within 0.2 log units of each other in log2 fold change: -0.13 for the first, 0 for the second.

CRLS1 (UniProt Q9UJA2) and CREB3L2 (UniProt Q70SY1) are within 0.2 log units of each other in log2 fold change: 0.017 for the first, 0.023 for the second.

CCNL1 (UniProt Q9UK58) and CDK2AP2 (UniProt O75956) are within 0.2 log units of each other in log2 fold change: -0.173 for the first, -0.094 for the second.

CLN3 (UniProt Q13286) and CRTC3 (UniProt Q6UUV7) are within 0.2 log units of each other in log2 fold change: 0.025 for the first, 0.098 for the second.
